Measured values from PubChem BioAssay (Tox21).
“And” between values parts separate entries of the source, which are not always exact repeats. Equal entries are not always repeated. Records with an inconclusive call do not appear. Entries that show only a call come without a potency. The source holds several records for some structures; these can differ, active in one and inactive in another. The source made the active and inactive calls. Calls come from the whole dose curve; as a rule, active = well fitted cell-killing curve with a large enough effect in the repeat runs; inconclusive = weak or mixed curves, or effect the other way; inactive = no such curve, though single readings can be large or run the other way.
Potency is the fitted concentration of half-maximal effect.

Test: qHTS assay for identifying genotoxic compounds that show differential cytotoxicity against isogenic chicken DT40 cell lines with known DNA damage response pathways - wild type cell line (AID 743012); note: nearly all actives have a fitted effect of over 60% in size
Details: DT40 wild type chicken cells viability, CellTiter-Glo, 40 h; series mostly up to 68.4 µM; activity change, negative = cytotoxicity: at the top concentration
Description: U.S. Tox21 Program National Center for Advancing Translational Sciences [NCATS] NIH Chemical Genomics Center [NCGC] U.S. Environmental Protection Agency [EPA] National Institutes of Environmental Health Sciences [NIEHS] National Toxicology Program [NTP] U.S. Food and Drug Administration [FDA] Tox21 Assay Overview: DNA repair pathways play a critical role in cellular homeostasis by repairing DNA damage induced by endogenous processes and xenobiotics. Isogenic chicken DT40 cell lines deficient in different DNA repair pathways can be used to identify genotoxic compounds and aid in characterizing the nature of the DNA damage induced. Two DNA repair-deficient cell lines with disrupted genes, Rad54/Ku70 or Rev3, were used to screen the Tox21 10K compound library. Possible genotoxicity was based on the presence of a significant increase in cytotoxicity in one or more of the DNA repair-deficient cell lines compared to that observed in the parental DNA repair-proficient cell line. CellTiter Glo viability assay (Promega, Madison, WI) was used to measure cell viability in these cells after compound treatment. This assay includes the data from the wild type cell line.
Tox21 Assay Protocol Summary: 300 DT40 wild type cells in 5 uL/well were dispensed into white, solid-bottom 1536-well plates using a Multidrop Combi (ThermoFisher Scientific, Waltham, MA) dispenser. After the assay plates were incubated at 37 C/5% CO2 for approximately 0.5 hour, 23 nL of compounds dissolved in DMSO, positive controls or DMSO only was transferred into the assay plate by a pintool work station (Kalypsys, San Diego, CA). The assay plates were incubated at 37 C/5% CO2 for 40 hours. After 5 uL per well of CellTiter-Glo reagent was added into each well of the assay plates, the plates were incubated for 30 min at room temperature and the luminescence intensity of the plates was measured using a ViewLux (PerkinElmer, Shelton, CT) plate reader.
For `O=c1[nH]cnc2[nH]ncc12`, the Potency was “inactive”.
With `CC(CCO)CC(C)(C)C` (stereo not given) the “activity change, negative = cytotoxicity” value was 8.24% (inactive).
With `CC(C)(Oc1ccc(CCNC(=O)c2ccc(Cl)cc2)cc1)C(=O)O` the “activity change, negative = cytotoxicity” value was 11.5% [at 31.4 µM] (inactive).
With `O=[N+]([O-])c1ccc2nc[nH]c2c1` the “activity change, negative = cytotoxicity” value was -14.4% (inactive).
With `CCCCC(C=O)CC` (stereo not given) the Potency was “inactive”.
For `CCOCCOCCOCCO`, the Potency was “inactive”.
For `CC(=O)OCCOC(C)=O`, the Potency was “inactive”.
With `O=C(O)Cn1c(=O)n(Cc2ccc(Br)cc2F)c(=O)c2ccc(Cl)cc21` the “activity change, negative = cytotoxicity” value was 3.17% (inactive).
For `CCNc1cccc(C)c1`, the Potency was “inactive”.
In the case of `CCCCCCCCCCCC(=O)OC`, the Potency is reported as “inactive”.
For `CCOCC(=O)O`, the “activity change, negative = cytotoxicity” value was -0.32% (inactive).
For `CCCCCCCCCCCCCCCCO`, the “activity change, negative = cytotoxicity” value was -1.44% (inactive).
With `COc1ccc(OC)cc1` the “activity change, negative = cytotoxicity” value was -8.51% (inactive).
With `O=C(O)c1ccc(S(=O)(=O)N(Cl)Cl)cc1` the “activity change, negative = cytotoxicity” value was 4.59% (inactive).
With `CC1(C)OC[C@@H]2O[C@@]3(C(=O)O)OC(C)(C)O[C@H]3[C@@H]2O1` the Potency was “inactive”.
In the case of `CCc1ccccc1CC`, the Potency is reported as “inactive”.
With `CCCCCCCCCCCCCCCC(=O)OC(C)C` the Potency was “inactive”.
In the case of `CCCCCCO`, the Potency is reported as “inactive”.
For `c1ccc2c(c1)Cc1ccccc1-2`, the “activity change, negative = cytotoxicity” value was 14.3% [at 95 µM] (inactive).
For `NCCN1CCNCC1`, the Potency was “inactive”.
With `Clc1ccccn1` the Potency was “inactive”.
For `CC(=O)Oc1ccc(C)cc1`, the Potency was “inactive”.
For `CCO[Si](CCCN)(OCC)OCC`, the Potency was “inactive”.
In the case of `CCCCCC(=O)O`, the Potency is reported as “inactive”.
With `CCCCCCCC=O` the Potency was “inactive”.
With `CCOC(=O)n1ccn(C)c1=S` the Potency was “inactive”.
In the case of `OCc1ccccc1`, the Potency is reported as “inactive”.
In the case of `CC(C)=CCl`, the “activity change, negative = cytotoxicity” value is reported as 6.54% (inactive).
With `CC(C)(C)c1cc(Cc2cc(C(C)(C)C)c(O)c(C(C)(C)C)c2)cc(C(C)(C)C)c1O` the Potency was “inactive and 61.1 µM (active)”.
With `COc1cc(OC)c(C(=O)CCCN2CCCC2)c(OC)c1` the Potency was “inactive”.
For `CC(C)c1cccc(C(C)C)c1`, the Potency was “inactive”.
In the case of `Cc1ccc(S(=O)(=O)N=C=O)cc1`, the Potency is reported as “inactive”.
With `COC(=O)c1cccnc1` the Potency was “inactive”.
In the case of `COc1ccc(C)cc1N`, the Potency is reported as “inactive”.
For `C=CC[N+](C)(C)CC=C`, the Potency was “inactive”.
For `CC(=O)OCc1ccccc1`, the Potency was “inactive”.
In the case of `CN(C)c1ccc(O)c2c1C[C@H]1C[C@H]3[C@H](N(C)C)C(=O)C(C(N)=O)=C(O)[C@@]3(O)C(=O)C1=C2O`, the Potency is reported as 21.1 µM (active) [middle of 4 runs].
With `CC(CCl)OP(=O)(OC(C)CCl)OC(C)CCl` (stereo not given) the “activity change, negative = cytotoxicity” value was 0.198% (inactive).
With `Cc1ccc2ncccc2c1` the Potency was “inactive”.
With `C=C(C)[C@H]1CC=C(C)C(=O)C1` the Potency was “inactive”.
